Data published in PubChem BioAssay (EPA / NIEHS).
Where “and” joins values, the source holds several entries; their conditions need not be identical. Equal values may be shown once. Inconclusive results are not listed. The source holds several records for some structures; these can differ, active in one and inactive in another. Calls of active or inactive are those of the source. How the source made its calls, unless noted: active means hit-call score of the fitted dose curve at least 0.9, where 1 is the maximum; inactive means score below 0.9.

Legend:
[1] = ATG_TCF_b_cat_CIS: Attagene CIS-FACTORIAL HepG2 Assay for human T-Cell-Factor with beta-catenin (TCF/b-cat) (AID 2282965); conditions: HepG2 TCF/beta-catenin cis-reporter transcription, actives raise or lower the signal
In short: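 HepG2 cells transiently transfected with cis-promoter-driven multiplexed reporter units; reporter mRNA measured 24 h after dosing by RT-PCR, FAM labelling, HpaI digestion and capillary electrophoresis. Bidirectional fitting relative to DMSO baseline.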

[2] = ATG_TAL_CIS: Attagene CIS-FACTORIAL HepG2 Assay for human TAL Basal Promoter (AID 2282966); conditions: HepG2 Attagene cis-factorial TAL promoter reporter; actives raise or lower the signal;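 further: background control endpoint measuring basal TAL promoter reporter mRNA not a specific factor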
In short: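 HepG2 cells were transiently transfected with promoter-driven multiplexed reporter units and dosed for 24 h. Reporter mRNA was measured by RT-PCR with capillary electrophoresis fluorescence; bidirectional fits used DMSO as baseline, serving as a background control.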

[3] = ATG_TGFb_CIS: Attagene CIS-FACTORIAL HepG2 Assay for human Transforming Growth Factor (TGF) (AID 2282967); conditions: HepG2 Attagene CIS TGFb reporter, mRNA transcription; actives raise or lower the signal
In short: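 Transient MRTU transfection of HepG2 (FuGene 6). Dose 24 h. TriZol RNA, oligo(dT) RT, PCR, 6-FAM primer extension, HpaI cut, CE. Bidirectional fit, DMSO = baseline.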

[4] = ATG_VDRE_CIS: Attagene CIS-FACTORIAL HepG2 Assay for human Vitamin D Receptor Element (VDRE) (AID 2282968); conditions: HepG2 VDRE cis-reporter transcription, actives raise or lower the signal
In short: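 Transiently transfected HepG2 cells carrying cis-regulated reporter transcription units were exposed for 24 h. Reporter mRNA was measured by RT-PCR with fluorescent labelling and capillary electrophoresis, and fitted in both directions against DMSO.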

[5] = molecular target: Nuclear receptor subfamily 1 group I member 3 (Homo sapiens) (UniProt Q14994); test: ATG_CAR_TRANS: Attagene TRANS-FACTORIAL HepG2 Assay for human Constitutive Androstane Receptor (CAR) (AID 2282969; active means hit-call score of the fitted dose curve at least 0.9, where 1 is the maximum;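 further: activators raise reporter mRNA above DMSO so AC50 marks induction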); conditions: HepG2 Attagene TRANS-FACTORIAL CAR reporter
In short: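 HepG2 cells transiently transfected with GAL4-UAS reporter units; TRANS format reads activity of exogenous chimeric NR-Gal4 protein. After 24 h dosing, reporter mRNA quantified by RT-PCR, 6-FAM labelling and capillary electrophoresis; gain of signal fitted against DMSO.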

[6] = molecular target: Estrogen receptor (Homo sapiens) (UniProt P03372); test: ATG_ERa_TRANS: Attagene TRANS-FACTORIAL HepG2 Assay for human Estrogen Receptor alpha (ERa) (AID 2282970; active means hit-call score of the fitted dose curve at least 0.9, where 1 is the maximum); conditions: HepG2 Attagene TRANS ERa GAL4 reporter, mRNA
In short: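 HepG2 cells transiently transfected with multiplexed GAL4-UAS reporter units; ERa activity read via exogenous chimeric NR-Gal4 protein. After 24 hour compound exposure, reporter mRNA measured by RT-PCR with 6-FAM labelling and capillary electrophoresis; gain-of-signal fitted relative to DMSO.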

[7] = molecular target: Steroid hormone receptor ERR1 (Homo sapiens) (UniProt P11474); test: ATG_ERRa_TRANS: Attagene TRANS-FACTORIAL HepG2 Assay for human Estrogen-Related Receptor alpha (ERRa) (AID 2282971; active means hit-call score of the fitted dose curve at least 0.9, where 1 is the maximum); conditions: HepG2 Attagene TRANS reporter, ERRa transactivation
In short: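 HepG2 cells transiently transfected with multiplexed GAL4-UAS reporter units reading chimeric ERRa-Gal4 activity; 24 h compound exposure. Reporter mRNA measured by RT-PCR, 6-FAM labelling, HpaI digest and capillary electrophoresis; gain of signal fitted versus DMSO baseline.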

[8] = molecular target: X-box-binding protein 1 (Homo sapiens) (UniProt P17861); test: ATG_Xbp1_CIS: Attagene CIS-FACTORIAL HepG2 Assay for human X-box Binding Protein 1 (XBP1) (AID 2282972); conditions: HepG2 XBP1 cis-element reporter, Attagene multiplex; actives raise or lower the signal
In short: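 After a 24-hour chemical exposure of HepG2 cells carrying cis-regulated reporters, reporter mRNA levels are assessed. Quantification uses RT-PCR, 6-FAM labelling and capillary electrophoresis. Gain- or loss-of-signal is fitted against DMSO.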

[9] = ATG_M_19_TRANS: Attagene TRANS-FACTORIAL HepG2 Assay for M19 Transcription Factor (Internal Marker) (AID 2282974; active means hit-call score of the fitted dose curve at least 0.9, where 1 is the maximum); conditions: HepG2 Attagene TRANS-FACTORIAL M19 internal marker reporter
In short: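 Measured here: internal-marker reporter transcript from HepG2 cells transfected with MRTUs, harvested at 24 h. cDNA PCR products were 6-FAM labelled by primer extension, cut with HpaI for 2 h at 37 C, and resolved by CE.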

[10] = molecular target: Androgen receptor (Homo sapiens) (UniProt P10275); test: ATG_AR_TRANS: Attagene TRANS-FACTORIAL HepG2 Assay for human Androgen Receptor (AR) (AID 2282973; active means hit-call score of the fitted dose curve at least 0.9, where 1 is the maximum); conditions: HepG2 Attagene TRANS-FACTORIAL AR reporter transcription
In short: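 HepG2 cells transiently transfected with multiplexed GAL4-UAS reporter units and chimeric NR-Gal4 fusion; 24 h compound exposure. Reporter mRNA measured by RT-PCR, 6-FAM labelling, HpaI digestion and capillary electrophoresis; gain-of-signal fitted relative to DMSO baseline.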

Measured: AC50

X-box-binding protein 1 (Homo sapiens), sequence (P17861 whole entry, looked up): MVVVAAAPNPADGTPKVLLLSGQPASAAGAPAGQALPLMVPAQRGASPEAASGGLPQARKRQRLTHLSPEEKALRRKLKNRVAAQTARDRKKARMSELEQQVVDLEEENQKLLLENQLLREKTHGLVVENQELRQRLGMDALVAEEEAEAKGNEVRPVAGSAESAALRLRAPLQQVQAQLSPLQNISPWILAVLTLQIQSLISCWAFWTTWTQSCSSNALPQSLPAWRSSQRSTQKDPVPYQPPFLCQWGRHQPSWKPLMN
Estrogen receptor (Homo sapiens), sequence (P03372 whole entry, looked up, the tested form may be a part): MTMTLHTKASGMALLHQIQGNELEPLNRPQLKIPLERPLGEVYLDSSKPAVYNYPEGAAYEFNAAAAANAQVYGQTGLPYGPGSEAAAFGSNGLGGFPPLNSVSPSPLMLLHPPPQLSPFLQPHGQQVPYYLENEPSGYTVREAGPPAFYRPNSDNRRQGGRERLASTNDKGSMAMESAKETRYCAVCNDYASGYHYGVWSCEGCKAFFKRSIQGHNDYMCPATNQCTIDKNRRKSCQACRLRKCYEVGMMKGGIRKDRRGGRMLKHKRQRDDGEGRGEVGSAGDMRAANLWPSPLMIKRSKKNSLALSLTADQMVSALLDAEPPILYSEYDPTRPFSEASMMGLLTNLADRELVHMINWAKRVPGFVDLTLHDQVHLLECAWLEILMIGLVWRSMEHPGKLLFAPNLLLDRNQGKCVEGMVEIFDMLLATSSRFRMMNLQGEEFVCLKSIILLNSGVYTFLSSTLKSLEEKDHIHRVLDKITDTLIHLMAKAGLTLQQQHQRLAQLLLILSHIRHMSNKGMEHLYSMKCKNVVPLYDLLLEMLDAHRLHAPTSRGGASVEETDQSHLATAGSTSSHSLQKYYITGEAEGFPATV
Nuclear receptor subfamily 1 group I member 3 (Homo sapiens), sequence (Q14994 whole entry, looked up, the tested form may be a part): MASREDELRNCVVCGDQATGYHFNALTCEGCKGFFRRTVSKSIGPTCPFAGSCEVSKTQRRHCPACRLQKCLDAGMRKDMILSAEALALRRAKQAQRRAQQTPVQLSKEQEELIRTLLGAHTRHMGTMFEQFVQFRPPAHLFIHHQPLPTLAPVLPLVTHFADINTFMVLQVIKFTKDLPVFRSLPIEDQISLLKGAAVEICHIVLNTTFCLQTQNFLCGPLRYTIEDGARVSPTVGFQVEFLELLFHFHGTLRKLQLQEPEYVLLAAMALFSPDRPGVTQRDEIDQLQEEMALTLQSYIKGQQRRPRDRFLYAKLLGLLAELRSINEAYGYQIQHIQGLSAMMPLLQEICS
Steroid hormone receptor ERR1 (Homo sapiens), sequence (P11474 whole entry, looked up, the tested form may be a part): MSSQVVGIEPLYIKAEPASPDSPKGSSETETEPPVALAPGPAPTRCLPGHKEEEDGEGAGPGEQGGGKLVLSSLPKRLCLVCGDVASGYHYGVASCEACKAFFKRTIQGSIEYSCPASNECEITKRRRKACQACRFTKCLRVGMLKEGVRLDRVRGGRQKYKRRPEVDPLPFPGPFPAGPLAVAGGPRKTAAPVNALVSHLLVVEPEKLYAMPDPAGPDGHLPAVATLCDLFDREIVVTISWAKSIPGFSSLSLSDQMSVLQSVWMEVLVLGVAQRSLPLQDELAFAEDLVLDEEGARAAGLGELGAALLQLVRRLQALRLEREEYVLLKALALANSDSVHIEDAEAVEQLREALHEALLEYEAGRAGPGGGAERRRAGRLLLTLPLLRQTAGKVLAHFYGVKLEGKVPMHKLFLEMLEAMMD
Androgen receptor (Homo sapiens), sequence (P10275 whole entry, looked up, the tested form may be a part): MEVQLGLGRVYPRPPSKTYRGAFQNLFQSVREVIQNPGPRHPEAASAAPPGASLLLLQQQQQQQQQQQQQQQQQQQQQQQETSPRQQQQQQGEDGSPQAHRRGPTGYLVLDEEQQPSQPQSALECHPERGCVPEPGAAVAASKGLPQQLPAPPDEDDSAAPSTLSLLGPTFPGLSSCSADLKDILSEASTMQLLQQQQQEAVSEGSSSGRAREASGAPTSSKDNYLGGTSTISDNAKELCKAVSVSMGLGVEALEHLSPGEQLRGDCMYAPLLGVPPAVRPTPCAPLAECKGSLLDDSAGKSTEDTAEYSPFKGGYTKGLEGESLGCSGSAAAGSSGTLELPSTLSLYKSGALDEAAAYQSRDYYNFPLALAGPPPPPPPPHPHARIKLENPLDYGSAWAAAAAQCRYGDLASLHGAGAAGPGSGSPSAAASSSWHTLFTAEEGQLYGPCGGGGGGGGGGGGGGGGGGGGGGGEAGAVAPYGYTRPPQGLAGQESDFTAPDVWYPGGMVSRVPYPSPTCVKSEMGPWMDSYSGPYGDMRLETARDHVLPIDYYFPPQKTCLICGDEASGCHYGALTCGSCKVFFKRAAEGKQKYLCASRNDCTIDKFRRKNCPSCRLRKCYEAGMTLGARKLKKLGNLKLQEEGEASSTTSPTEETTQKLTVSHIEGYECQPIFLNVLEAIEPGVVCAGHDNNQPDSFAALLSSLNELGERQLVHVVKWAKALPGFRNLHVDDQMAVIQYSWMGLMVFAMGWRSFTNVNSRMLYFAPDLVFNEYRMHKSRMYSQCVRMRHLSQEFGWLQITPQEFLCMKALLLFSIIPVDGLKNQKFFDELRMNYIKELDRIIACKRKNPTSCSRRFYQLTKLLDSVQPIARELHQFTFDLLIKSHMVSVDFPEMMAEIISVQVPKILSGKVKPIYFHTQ

OCCOc1ccccc1
inactive: [1] | [2] | [3] | [4] | [5] | [6] | [7] | [8] | [9]

C#CCN1C(=O)COc2cc(F)c(N3C(=O)C4=C(CCCC4)C3=O)cc21
inactive: [1] | [2] | [3] | [4] | [5] | [6] | [8] | [10] | [9]

Oc1ccc(Cl)cc1Cc1ccccc1
inactive: [1] | [2] | [3] | [5] | [8] | [10] | [9]
active: [1] 16.4 µM | [8] 7.32 µM and 11.2 µM and 15.9 µM

C[C@H]1[C@H](c2ccc(Cl)cc2)SC(=O)N1C(=O)NC1CCCCC1
inactive: [1] | [2] | [3] | [5] | [6] | [8]
active: [4] 13.7 µM

CNC(=O)Oc1cccc(N=CN(C)C)c1
active: [4] 82.3 µM | [8] 90.4 µM
inactive: [1] | [2] | [3] | [5] | [6]

Cc1cc(C)nc(NC(=O)NS(=O)(=O)c2ccccc2C(=O)OC2COC2)n1
active: [4] 50 µM
inactive: [1] | [2] | [3] | [5] | [6] | [8]

O=S1OCC2C(CO1)C1(Cl)C(Cl)=C(Cl)C2(Cl)C1(Cl)Cl (stereo unspecified)
inactive: [1] | [2] | [3] | [4] | [5] | [8] | [9]
active: [6] 2.04 µM

COC(=O)c1ccccc1CS(=O)(=O)NC(=O)Nc1nc(OC)cc(OC)n1
inactive: [1] | [2] | [3] | [4] | [5] | [6] | [7] | [8]

N#CN
inactive: [1] | [2] | [3] | [4] | [5] | [6] | [8]

CNC(=O)Oc1ccccc1OC(C)C
inactive: [1] | [2] | [3] | [4] | [5] | [6] | [7] | [8] | [9]

COP(=S)(OC)Oc1ccc(SC)c(C)c1
inactive: [1] | [2] | [3] | [5] | [8]
active: [4] 25.7 µM | [6] 18.8 µM

O=[N+]([O-])/N=C1\NCCN1Cc1ccc(Cl)nc1
inactive: [1] | [2] | [3] | [4] | [5] | [6] | [7] | [8] | [10]

ClC1C(Cl)C(Cl)C(Cl)C(Cl)C1Cl (stereo unspecified)
inactive: [1] | [2] | [3] | [7] | [8] | [9]
active: [2] 100 µM | [8] 42.6 µM

CNC(=O)/C=C(\C)OP(=O)(OC)OC
inactive: [1] | [2] | [3] | [4] | [5] | [6] | [8]

Oc1cc(Cl)ccc1Oc1ccc(Cl)cc1Cl
inactive: [1] | [2] | [3] | [4] | [5] | [7] | [8] | [9]
active: [1] 11.1 µM and 19.2 µM and 14.4 µM | [2] 11.1 µM | [4] 8.06 µM [middle of 6 runs] | [8] 11.3 µM [middle of 7 runs]

O=C(Nc1ccccc1)Nc1cnns1
inactive: [1] | [2] | [3] | [5] | [6] | [7] | [9]
active: [4] 50 µM | [8] 77.6 µM

CCOC1Oc2ccc(OS(C)(=O)=O)cc2C1(C)C (stereo unspecified)
inactive: [1] | [2] | [3] | [5] | [8] | [10] | [9]
active: [4] 25.7 µM | [6] 25.4 µM

COc1nn(CSP(=S)(OC)OC)c(=O)s1
inactive: [1] | [2] | [3] | [5] | [6] | [8]
active: [4] 50 µM

O=S(=O)(O)C(F)(F)C(F)(F)C(F)(F)C(F)(F)C(F)(F)C(F)(F)C(F)(F)C(F)(F)F
active: [3] 62.2 µM [middle of 9 runs] | [9] 100 µM
inactive: [1] | [2] | [3] | [4] | [7] | [8] | [9]

CCCN(CCC)c1c([N+](=O)[O-])cc(C(F)(F)F)cc1[N+](=O)[O-]
inactive: [1] | [2] | [3] | [5] | [8] | [9]
active: [4] 13.4 µM | [6] 35.9 µM

CCOCN(C(=O)CCl)c1c(C)cccc1CC
inactive: [1] | [2] | [3] | [4] | [5] | [6] | [7] | [8] | [9]

COc1cc(OC)nc(NC(=O)NS(=O)(=O)c2cc(NC=O)ccc2C(=O)N(C)C)n1
inactive: [1] | [2] | [3] | [4] | [5] | [6] | [7] | [8] | [10] | [9]

O=C(O)C(F)(F)C(F)(F)C(F)(F)C(F)(F)C(F)(F)C(F)(F)C(F)(F)F
inactive: [1] | [2] | [3] | [4] | [8] | [9]
active: [1] 221 µM and 231 µM

O=[N+]([O-])c1c(Cl)c(Cl)c(Cl)c(Cl)c1Cl
inactive: [2] | [3] | [5] | [8] | [9]
active: [1] 29 µM | [4] 50 µM | [6] 50 µM

CNC(=O)CSP(=S)(OC)OC
inactive: [1] | [2] | [3] | [4] | [5] | [6] | [8]
